Source: PubChem (National Center for Advancing Translational Sciences (NCATS))
Only some compounds are listed: those with a hit (about 12% of all), similar ones and a draw of the others.
Sfp inh = qHTS Assay for Inhibitors of Bacillus subtilis Sfp phosphopantetheinyl transferase (PPTase) | AID 1490, 2009 | actives 3.5% (n = 310,000) | 4'-phosphopantetheinyl transferase ffp (Bacillus subtilis), Q9F4F7 | Biochemical Sfp PPTase activity, qHTS | Potency, µM, without a hit: largest response in the series, negative = inhibition, most hits filed as inhibitors;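 note: the enzyme is Sfp with the accession as filed and its product quenches rhodamine fluorescence; 0% = enzyme reaction without inhibitor and -100% = no enzyme wells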
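Fluorescence-quenching assay with 15 nM Sfp, 5 uM rhodamine-CoA and 12.5 uM BHQ-2-labelled ybbR peptide in pH 7.6 Hepes/MgCl2 buffer. Enzyme was pre-incubated with compound for 15 min at room temperature. Rate was taken from the 30-min fluorescence change (525/598 nm).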
BAZ2B inh = qHTS Assay for Inhibitors of BAZ2B; Bromodomain adjacent to zinc finger domain protein 2B (Homo sapiens), Q9UIF8; AlphaScreen BAZ2B-H3K14Ac peptide displacement; Potency, µM (doses to about 114 µM), inactives show at the highest dose activity change, negative = inhibition, usual class: inhibitors; actives 4.4% (n = 360,000); AID 504333, 2011; note: % is set by controls: 0 for no effect and ±100 for the full control effect; nearly all actives have a fitted effect of over 60% in size
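AlphaScreen displacement: compounds (up to 110uM) incubated 30 min at room temperature with a preformed 50 nM BAZ2B/50 nM biotinylated H3K14Ac peptide complex in PBS pH 7.4 with Tween-20. Donor and acceptor beads at 10 ug/mL final added, 20 min light-protected before reading.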
JMJD2A Tudor = qHTS Assay for Inhibitors of JMJD2A-Tudor Domain | Lysine-specific demethylase 4A (Homo sapiens), O75164 | AlphaScreen JMJD2A-Tudor / H3K4me3 peptide binding | Potency, µM (doses to about 114 µM), for the others: top-dose activity change, negative = inhibition, hits mostly inhibitors | actives 4.4% (n = 390,000) | AID 504339, 2011; note: % is set by controls: 0 for no effect and ±100 for the full control effect; nearly all actives have a fitted effect of over 50% in size
HP1b binding inh = HTS for Inhibitors of HP1-beta Chromodomain Interactions with Methylated Histone Tails; AlphaScreen HP1-beta / biotin-H3K9me3 peptide binding; AID 540317, 2011; Potency, µM (titrated, usually from 114 µM), without a hit: at the top dose activity change, negative = inhibition, usual class: inhibitors; actives 0.56% (n = 390,000); note: nearly all actives have a fitted effect of over 70% in size
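HP1-beta protein (50 nM final) preincubated 30 min at room temperature with biotinylated H3(1-18)K9me3 peptide (50 nM) in PBS pH 7.4, 0.01% Tween-20, then compound added for 30 min. AlphaScreen streptavidin donor/nickel chelate acceptor beads (10 ug/mL final), 30 min dark, luminescence read.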
G9a inh = qHTS Assay for Inhibitors of Histone Lysine Methyltransferase G9a | Histone-lysine N-methyltransferase EHMT2 (Homo sapiens), Q96KQ7 | G9a H3K9 monomethylation, AlphaScreen, 2 h | Potency, µM (doses to about 102 µM), inactives show at the top dose activity, negative = inhibition, usual class: inhibitors | actives 8.8% (n = 350,000) | AID 504332, 2011; note: % is set by controls: 0 for no effect and ±100 for the full control effect; nearly all actives have a fitted effect of over 75% in size
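Signal arises when biotinylated H3K9 peptide, once monomethylated, bridges streptavidin donor and antibody-captured acceptor beads. Enzyme at 20 nM was preincubated 15 min with test compounds; peptide 500 nM and SAM 20 uM then reacted for 2 h.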
Active calls of the source: *; ? = inconclusive; . = no result shown; [ ] = dose if it differs, or a comment. Calls come from the whole dose curve; as a rule, active = well fitted curve in the direction sought with a large enough effect; inconclusive = small, poorly fitted or top-dose-only effect, or another doubt; inactive = no such curve, though single readings can be large; an effect the other way counts as inactive or inconclusive. Potency is the fitted concentration of half-maximal effect.

SMILES	Sfp inh	BAZ2B inh	JMJD2A Tudor	HP1b binding inh	G9a inh
COc1ccc(-n2c(COc3cccc(C)c3)n[nH]c2=S)cc1	13%	-2%	?	18%	17%[0.501 µM]
Cc1ccc(S(=O)(=O)N2CCN(C(=O)COC(=O)c3ccccc3OC(F)F)CC2)c(C)c1	.	.	-22%	17%	.
Cc1ccc(CNC(=O)CSc2ccc(-c3ccco3)nn2)cc1	-11%	0%	-16%	17%	?
Cn1c(=O)c2c(nc(CN3CCc4ccccc4C3)n2Cc2ccccc2F)n(C)c1=O	1%	-19%	-27%	42%	18µM*
O=C(CNC(=O)c1ccccc1Cl)OCc1cc(=O)n2ccsc2n1	.	1%	1%	49%	-3%[59 µM]
CCCSc1nnc2[nH]c(=O)cc(C)n12	.	-2%	-4%	85%	4%[59 µM]
Cc1cc(C)nc(N/N=C/C2=C(O)CC(c3ccc(F)cc3)CC2=O)n1 (configuration not stated)	8%	22µM*	32µM*	44%	1%
C=CCOC(=O)C(C(C)=O)C(NC(=O)OC)c1cccc(C)c1 (configuration not stated)	8%	.	.	.	.
CCOC(=O)c1[nH]c2ccccc2c1NC(=O)c1ccc(S(=O)(=O)N2CCCC2)cc1	12%	1%	-17%	20%	?
O=c1cc(-c2ccccc2Cl)oc2c([N+](=O)[O-])c(O)cc(O)c12	2%	?	-32%	24%	50µM*
CN1CCN(c2ccccc2NC(=O)c2ccc(-c3ccccc3[N+](=O)[O-])o2)CC1	-15%	?	56µM*	-31%	?
CC(=O)C1=C(O)C(=O)N(c2ccc(Br)cn2)C1c1ccccc1F (configuration not stated)	12%	-10%	-11%	47%	?
CC(C)Oc1ccc(/C(O)=C2/C(=O)C(=O)N(CCCn3ccnc3)C2c2cccnc2)cc1 (configuration not stated)	7%	13%	-8%	18%	40µM*
Clc1ccc2nc(-c3ccncc3)cc(-c3ccccc3)c2c1	10%	-21%	-17%	6%	-7%[59 µM]
Cc1cccc(NC(=O)CN2C(=S)NC(C)(C)CC2C)c1 (configuration not stated)	-11%	2%	-10%	-1%	20µM*
CCn1c(COc2ccc3c(c2)OCO3)nnc1SCC(=O)c1ccccc1	?	?	-18%	13%	11µM*
CC1CN(C(C)C)C(=S)NC1=O (configuration not stated)	.	.	-3%	37%	.
Cc1ccc(S(=O)(=O)Nc2nc3c(s2)C(=O)CC(C)(C)C3)cc1	11%	-37%	-7%	27%	50µM*
CCOc1ccc(NCc2cccn2-c2nnc(N3CCC(C(=O)NCCc4ccc(OC)c(OC)c4)CC3)s2)cc1	.	?	?	-6%	?
COc1ccc(NC(=S)N2CCN(c3ccc([N+](=O)[O-])cc3)CC2)cc1OC	22µM*	-33%	?	-3%	.
COc1ccc(-c2ccc(CCC(=O)O)n2CC(C)C)cc1	?	?	-26%	20%	?
O=C(/C=C/c1ccco1)NC(=S)Nc1ccc(C(=O)O)cc1	56µM*	32µM*	35µM*	71µM*	10µM*
C=CCNC(=S)N/N=C(\C)c1cccnc1	16µM*	-38%	-11%	37%	-5%
CCOC(=O)c1[nH]c(C)c(C(=O)NCC2CCCO2)c1C (configuration not stated)	-29%	-4%	-19%	25%	3%[2.33 µM]
COCCN1Cc2cccc(C(=O)Nc3ccc(Cl)cc3Cl)c2C1=O	.	.	15%	57%	?
C[C@@H](NC(=O)[C@@H]1Cc2ccccc2CN1)C(=O)NCC1CCCO1 (some centres not stated)	3%	-17%	14%	39%	50µM*
CCOC(=O)c1sc2cc([N+](=O)[O-])cc(SCCO)c2c1N	-7%	-10%	-6%	4%	7%[59 µM]
CCOC(=O)C1CCN(S(=O)(=O)c2ccc(N3CCCCS3(=O)=O)cc2)CC1	.	-9%	3%	28%	9%[12.7 µM]
COc1ccc(-c2nn(-c3ccccc3)cc2C(=O)Nc2cccc(C(=O)O)c2)cc1[N+](=O)[O-]	-5%	40µM*	50µM*	-28%	.
